Data: PubChem BioAssay (EPA / NIEHS)
Several values for one entry are separate records, joined by “and”; a condition that tells them apart may be missing. Equal values may be shown once. Results filed as inconclusive are left out. More than one record can exist for a structure, and the calls need not agree. Activity calls are given as the source filed them. The calls were made as follows: active = hit-call score of the fitted dose curve at least 0.9, where 1 is the maximum; inconclusive = response in the unintended direction; inactive = score below 0.9.

Legend:
[1] = ATG_M_06_XSP2: Attagene TRANS-FACTORIAL Multi-Species (XSP2) HepG2 Assay for M06 Transcription Factor (Internal Marker) (AID 2283811);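 also: hits are increases in signal above the DMSO baseline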
Method in brief: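 HepG2 cells transiently transfected with GAL4-UAS multi-reporter constructs, dosed 24 h with 3 nM 6-alpha-fluorotestosterone plus 1.5 nM norgestrel present to stimulate androgen receptor. Reporter mRNA quantified by RT-PCR, 6-FAM labelling, HpaI digestion and capillary electrophoresis; gain-of-signal fitted versus DMSO baseline.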

[2] = test system: turtle Estrogen Receptor (ERa), gene 101933533; test: ATG_trERa_XSP2: Attagene TRANS-FACTORIAL Multi-Species (XSP2) HepG2 Assay for turtle Estrogen Receptor (ERa) (AID 2283812);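 also: human HepG2 liver cells transiently expressing turtle ERa-Gal4 chimeric receptor; actives raise reporter signal above DMSO so AC50 reflects agonist activity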
Method in brief: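 HepG2 cells transiently transfected with GAL4-UAS reporter units expressing turtle ERa-Gal4 chimera. Reporter mRNA measured after 24 h dosing by RT-PCR, fluorescent labelling and capillary electrophoresis; gain of signal fitted versus DMSO.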

[3] = biological target: GAL4 Transcription Factor (Internal Marker), GAL4 (gene 855828) (UniProt P04386); test: ATG_GAL4_XSP2: Attagene TRANS-FACTORIAL Multi-Species (XSP2) HepG2 Assay for GAL4 Transcription Factor (Internal Marker) (AID 2283814);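 also: GAL4 reporter mRNA background control in MRTU transfected cells not a receptor target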
Method in brief: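 HepG2 cells transiently transfected with GAL4-UAS reporter units, stimulated with 3 nM 6-alpha-fluorotestosterone plus 1.5 nM norgestrel, dosed 24 h. Reporter mRNA by RT-PCR/capillary electrophoresis; gain-of-signal fit versus DMSO, background control.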

[4] = biological target: zebrafish Estrogen Receptor (ER1), esr1 (gene 259252) (UniProt P57717); test: ATG_zfER1_XSP2: Attagene TRANS-FACTORIAL Multi-Species (XSP2) HepG2 Assay for zebrafish Estrogen Receptor (ER1) (AID 2283816)
Method in brief: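 HepG2 cells transiently transfected with a GAL4-UAS reporter and a chimeric zebrafish ER1-Gal4 construct, dosed 24 h. Reporter mRNA quantified by RT-PCR, labelling, HpaI digestion and capillary electrophoresis, relative to DMSO.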

[5] = biological target: chicken Estrogen Receptor (ERa), ESR1 (gene 396099) (UniProt P06212); test: ATG_chERa_XSP2: Attagene TRANS-FACTORIAL Multi-Species (XSP2) HepG2 Assay for chicken Estrogen Receptor (ERa) (AID 2283817);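 also: actives raise reporter signal above DMSO so AC50 reflects ER activation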
Method in brief: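 HepG2 cells transiently transfected with multiplexed GAL4-UAS reporter units expressing chimeric chicken ERa-Gal4; 24 h compound exposure. Reporter mRNA measured by RT-PCR with 6-FAM labelling, HpaI digestion and capillary electrophoresis; gain-of-signal fitted versus DMSO.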

[6] = test system: zebrafish Estrogen Receptor (ER2a), gene 317734; test: ATG_zfER2a_XSP2: Attagene TRANS-FACTORIAL Multi-Species (XSP2) HepG2 Assay for zebrafish Estrogen Receptor (ER2a) (AID 2283818);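 also: hits raise reporter mRNA so AC50 reflects activation of zebrafish ER2a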
Method in brief: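 HepG2 cells transiently transfected with GAL4-UAS reporter units and chimeric zebrafish ER2a-Gal4, exposed 24 h; medium contains 3 nM 6-alpha-fluorotestosterone and 1.5 nM norgestrel. Reporter mRNA quantified by RT-PCR, HpaI digestion, capillary electrophoresis; gain versus DMSO.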

[7] = test system: chicken Androgen Receptor (AR), gene 422165; test: ATG_chAR_XSP2: Attagene TRANS-FACTORIAL Multi-Species (XSP2) HepG2 Assay for chicken Androgen Receptor (AR) (AID 2283819);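 also: hits raise reporter mRNA above DMSO so potency is for activation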
Method in brief: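 HepG2 cells transiently transfected with chicken AR–GAL4 chimeric reporter constructs, stimulated with 3 nM 6-alpha-fluorotestosterone plus 1.5 nM norgestrel, dosed 24 h. Reporter mRNA quantified by RT-PCR and capillary electrophoresis; gain of signal fitted versus DMSO.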

[8] = test system: frog Estrogen Receptor (ER), gene 398734; test: ATG_frER1_XSP2: Attagene TRANS-FACTORIAL Multi-Species (XSP2) HepG2 Assay for frog Estrogen Receptor (ER) (AID 2283821);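 also: hits raise reporter mRNA above DMSO baseline so potency means agonist or activator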
Method in brief: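 HepG2, transient MRTU transfection, chimeric NR-GAL4/UAS reporters; 24 h compound exposure, 24-well. Readout: reporter mRNA via RT-PCR + capillary electrophoresis, fluorescence. Positive fit vs DMSO baseline.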

[9] = test system: zebrafish Estrogen Receptor (ER2b), gene 317733; test: ATG_zfER2b_XSP2: Attagene TRANS-FACTORIAL Multi-Species (XSP2) HepG2 Assay for zebrafish Estrogen Receptor (ER2b) (AID 2283823);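 also: fitted upward as reporter gain over DMSO so potency reflects activation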
Method in brief: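 In this multiplexed trans-activation format, HepG2 cells expressing exogenous NR-Gal4 fusions drive GAL4-UAS reporters. Exposure lasts 24 h, and reporter mRNA induction is read by RT-PCR with capillary electrophoresis detection.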

[10] = ATG_M_32_XSP1: Attagene TRANS-FACTORIAL Multi-Species (XSP1) HepG2 Assay for M32 Transcription Factor (Internal Marker) (AID 2283799)
Method in brief: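 HepG2 cells transiently transfected with multi-species TRANS reporter units, dosed 24 h with 3 nM 6-alpha-fluorotestosterone present. Internal-marker reporter mRNA quantified by RT-PCR and capillary electrophoresis; positive-direction fit versus DMSO.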

[11] = biological target: Peroxisome proliferator-activated receptor gamma (Homo sapiens) (UniProt P37231); test: ATG_hPPARg_XSP1: Attagene TRANS-FACTORIAL Multi-Species (XSP1) HepG2 Assay for human Peroxisome Proliferator-activated Receptor gamma (PPARg) (AID 2283800)
Method in brief: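 HepG2 cells transiently transfected with GAL4-UAS reporter units carrying chimeric NR-Gal4 proteins; 3 nM 6-alpha-fluorotestosterone present. After 24 h dosing, reporter mRNA quantified by RT-PCR and capillary electrophoresis; gain of signal relative to DMSO.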

[12] = test system: zebrafish Peroxisome Proliferator-activated Receptor gamma (PPARg), gene 557037; test: ATG_zfPPARg_XSP1: Attagene TRANS-FACTORIAL Multi-Species (XSP1) HepG2 Assay for zebrafish Peroxisome Proliferator-activated Receptor gamma (PPARg) (AID 2283801)
Method in brief: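 HepG2 cells transiently transfected with GAL4-UAS reporter units including a zebrafish PPARg–GAL4 chimera, dosed 24 h with 3 nM 6-alpha-fluorotestosterone present. Reporter mRNA quantified by RT-PCR, FAM labelling, HpaI digestion and capillary electrophoresis; induction versus DMSO.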

[13] = biological target: mouse Peroxisome Proliferator-activated Receptor gamma (PPARg), Pparg (gene 19016) (UniProt P37238); test: ATG_mPPARg_XSP1: Attagene TRANS-FACTORIAL Multi-Species (XSP1) HepG2 Assay for mouse Peroxisome Proliferator-activated Receptor gamma (PPARg) (AID 2283802)
Method in brief: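 HepG2 cells transiently transfected with GAL4-UAS reporter units driven by mouse PPARg–GAL4 chimera; 3 nM 6-alpha-fluorotestosterone present. After 24 h dosing, reporter mRNA quantified by RT-PCR, fluorescent labelling and capillary electrophoresis; gain of signal versus DMSO.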

[14] = biological target: Nuclear receptor subfamily 1 group I member 2 (Mus musculus) (UniProt O54915); test: ATG_mPXR_XSP1: Attagene TRANS-FACTORIAL Multi-Species (XSP1) HepG2 Assay for mouse Pregnane X Receptor (PXR) (AID 2283803)
Method in brief: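 Transiently transfected HepG2 cells expressing a receptor-Gal4 chimera drive a GAL4-UAS reporter; 3 nM 6-alpha-fluorotestosterone included. Reporter mRNA read 24 h post-dose by RT-PCR and capillary electrophoresis; gain of signal relative to DMSO.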

[15] = biological target: frog Thyroid hormone Receptor alpha (TRa), thra-a (gene 397942) (UniProt P15204); test: ATG_frTRa_XSP1: Attagene TRANS-FACTORIAL Multi-Species (XSP1) HepG2 Assay for frog Thyroid hormone Receptor alpha (TRa) (AID 2283804)
Method in brief: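 HepG2 cells transiently transfected with frog TRa-GAL4 chimeric reporter units, dosed 24 hr with 3 nM 6-alpha-fluorotestosterone present; reporter mRNA quantified by RT-PCR, fluorescent labelling and capillary electrophoresis, gain of signal versus DMSO.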

[16] = test system: turtle Thyroid Hormone Receptor, alpha (TRa), gene 101949057; test: ATG_trTRa_XSP1: Attagene TRANS-FACTORIAL Multi-Species (XSP1) HepG2 Assay for turtle Thyroid Hormone Receptor, alpha (TRa) (AID 2283806)
Method in brief: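 HepG2 cells transiently transfected with GAL4-UAS reporter units and chimeric receptor-Gal4 constructs, with 3 nM 6-alpha-fluorotestosterone present. Reporter mRNA was quantified 24 h after dosing by RT-PCR, 6-FAM labelling and capillary electrophoresis; gain of signal versus DMSO.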

[17] = biological target: zebrafish Thyroid Hormone Receptor beta (TRb), thrb (gene 30607) (UniProt Q9PVE4); test: ATG_zfTRb_XSP1: Attagene TRANS-FACTORIAL Multi-Species (XSP1) HepG2 Assay for zebrafish Thyroid Hormone Receptor beta (TRb) (AID 2283809)
Method in brief: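 HepG2 cells transiently transfected with multiplexed GAL4-UAS reporter units expressing chimeric zebrafish TRb–Gal4. Dosed 24 h with 3 nM 6-alpha-fluorotestosterone present; reporter mRNA measured by RT-PCR, HpaI digestion and capillary electrophoresis; gain of signal versus DMSO.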

[18] = ATG_XTT_Cytotoxicity_XSP1: Cytotoxicity Assessment in the Attagene TRANS-FACTORIAL Multi-Species (XSP1) HepG2 Assay (AID 2283810)
Method in brief: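 XTT viability readout taken at 24 hours post-dosing in HepG2 liver cells co-treated with 3 nM 6-alpha-fluorotestosterone. Signal loss relative to DMSO controls reflects cytotoxicity.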

[19] = biological target: Estrogen receptor beta (Homo sapiens) (UniProt Q92731); test: ATG_hERb_XSP2: Attagene TRANS-FACTORIAL Multi-Species (XSP2) HepG2 Assay for human Estrogen Receptor (ERb) (AID 2283813);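 also: actives raise reporter mRNA above DMSO so AC50 reflects agonist induction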
Method in brief: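 HepG2 cells transiently transfected with GAL4-UAS reporter units and chimeric human ERb-Gal4, 24 h exposure. Reporter mRNA quantified by RT-PCR with FAM labelling, HpaI digestion and capillary electrophoresis; gain of signal versus DMSO.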

[20] = test system: frog Androgen Receptor (AR), gene 399456; test: ATG_frAR_XSP2: Attagene TRANS-FACTORIAL Multi-Species (XSP2) HepG2 Assay for frog Androgen Receptor (AR) (AID 2283824);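 also: actives raise reporter signal above DMSO so AC50 reflects agonist-like induction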
Method in brief: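 HepG2 cells transiently transfected with GAL4-UAS reporter units and frog (Xenopus laevis) AR-Gal4 chimera; reporter mRNA measured 24 h after dosing by RT-PCR and capillary electrophoresis. Gain of signal fitted relative to DMSO baseline.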

Measured: AC50

Sequence of chicken Estrogen Receptor (ERa), ESR1 (gene 396099) (P06212 whole entry, looked up, the tested form may be a part): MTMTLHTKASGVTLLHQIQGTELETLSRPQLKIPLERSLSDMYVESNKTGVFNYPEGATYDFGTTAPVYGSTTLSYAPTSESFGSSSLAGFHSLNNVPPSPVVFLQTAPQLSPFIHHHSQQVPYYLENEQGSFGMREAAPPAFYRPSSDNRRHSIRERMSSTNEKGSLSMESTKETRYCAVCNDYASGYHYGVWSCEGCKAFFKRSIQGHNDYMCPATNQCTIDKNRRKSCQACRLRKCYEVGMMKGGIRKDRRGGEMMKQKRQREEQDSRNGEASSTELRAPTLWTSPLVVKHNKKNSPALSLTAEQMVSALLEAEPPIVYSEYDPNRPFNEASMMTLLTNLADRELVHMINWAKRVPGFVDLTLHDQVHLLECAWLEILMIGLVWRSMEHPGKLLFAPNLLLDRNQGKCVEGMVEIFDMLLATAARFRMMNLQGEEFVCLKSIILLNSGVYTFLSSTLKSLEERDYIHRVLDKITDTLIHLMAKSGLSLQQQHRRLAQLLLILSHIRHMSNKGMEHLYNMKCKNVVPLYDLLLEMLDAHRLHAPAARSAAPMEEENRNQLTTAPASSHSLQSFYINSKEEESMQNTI
Sequence of zebrafish Estrogen Receptor (ER1), esr1 (gene 259252) (P57717 whole entry, looked up, the tested form may be a part): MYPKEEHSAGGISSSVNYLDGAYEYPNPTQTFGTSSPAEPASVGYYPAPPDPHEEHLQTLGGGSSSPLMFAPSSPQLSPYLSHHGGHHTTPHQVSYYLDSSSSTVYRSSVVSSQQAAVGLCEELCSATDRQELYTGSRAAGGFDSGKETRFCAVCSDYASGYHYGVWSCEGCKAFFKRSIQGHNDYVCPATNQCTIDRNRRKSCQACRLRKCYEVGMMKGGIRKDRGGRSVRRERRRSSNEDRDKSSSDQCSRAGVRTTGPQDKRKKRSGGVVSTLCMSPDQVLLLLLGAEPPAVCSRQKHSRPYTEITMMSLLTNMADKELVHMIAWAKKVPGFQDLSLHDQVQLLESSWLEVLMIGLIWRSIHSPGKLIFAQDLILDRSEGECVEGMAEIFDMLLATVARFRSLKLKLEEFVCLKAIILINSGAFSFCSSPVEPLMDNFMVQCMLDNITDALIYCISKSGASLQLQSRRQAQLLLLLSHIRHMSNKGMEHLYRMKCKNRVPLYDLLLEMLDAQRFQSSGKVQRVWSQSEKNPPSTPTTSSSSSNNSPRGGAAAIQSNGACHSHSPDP
Sequence of GAL4 Transcription Factor (Internal Marker), GAL4 (gene 855828) (P04386 whole entry, looked up, the tested form may be a part): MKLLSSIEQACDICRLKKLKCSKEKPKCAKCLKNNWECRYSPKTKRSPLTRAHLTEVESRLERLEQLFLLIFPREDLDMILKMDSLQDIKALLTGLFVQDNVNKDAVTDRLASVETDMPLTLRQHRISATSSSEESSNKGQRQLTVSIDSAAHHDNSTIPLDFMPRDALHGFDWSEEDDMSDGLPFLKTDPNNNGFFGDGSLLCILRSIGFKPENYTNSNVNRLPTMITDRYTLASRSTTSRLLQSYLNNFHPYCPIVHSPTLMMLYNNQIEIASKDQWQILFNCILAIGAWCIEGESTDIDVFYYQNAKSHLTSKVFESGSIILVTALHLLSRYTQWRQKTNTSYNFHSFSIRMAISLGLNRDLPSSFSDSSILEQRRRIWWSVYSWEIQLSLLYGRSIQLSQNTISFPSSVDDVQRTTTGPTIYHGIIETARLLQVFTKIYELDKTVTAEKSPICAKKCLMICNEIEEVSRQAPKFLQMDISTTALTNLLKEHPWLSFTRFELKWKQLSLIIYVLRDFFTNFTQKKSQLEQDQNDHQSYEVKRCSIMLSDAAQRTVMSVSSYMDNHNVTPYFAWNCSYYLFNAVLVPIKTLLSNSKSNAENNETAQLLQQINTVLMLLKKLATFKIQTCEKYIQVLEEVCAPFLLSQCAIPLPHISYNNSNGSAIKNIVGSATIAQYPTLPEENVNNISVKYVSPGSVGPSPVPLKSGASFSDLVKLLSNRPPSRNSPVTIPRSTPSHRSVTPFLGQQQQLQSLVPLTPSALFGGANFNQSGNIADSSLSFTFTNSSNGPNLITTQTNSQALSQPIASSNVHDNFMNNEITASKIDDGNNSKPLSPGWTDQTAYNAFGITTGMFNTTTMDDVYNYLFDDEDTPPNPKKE
Sequence of mouse Peroxisome Proliferator-activated Receptor gamma (PPARg), Pparg (gene 19016) (P37238 whole entry, looked up, the tested form may be a part): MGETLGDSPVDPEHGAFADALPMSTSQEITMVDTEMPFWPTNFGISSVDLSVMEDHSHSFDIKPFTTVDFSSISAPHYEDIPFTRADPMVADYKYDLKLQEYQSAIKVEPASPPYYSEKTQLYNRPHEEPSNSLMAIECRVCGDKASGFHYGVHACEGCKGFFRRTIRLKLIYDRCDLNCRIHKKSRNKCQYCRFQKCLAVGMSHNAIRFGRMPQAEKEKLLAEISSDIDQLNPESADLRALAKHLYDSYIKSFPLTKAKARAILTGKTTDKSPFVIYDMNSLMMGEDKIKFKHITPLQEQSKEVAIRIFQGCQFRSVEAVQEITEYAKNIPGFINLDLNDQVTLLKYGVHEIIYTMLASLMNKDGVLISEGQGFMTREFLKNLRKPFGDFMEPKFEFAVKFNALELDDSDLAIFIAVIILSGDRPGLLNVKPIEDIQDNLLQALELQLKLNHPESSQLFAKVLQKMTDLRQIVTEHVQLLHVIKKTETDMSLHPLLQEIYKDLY
Sequence of Nuclear receptor subfamily 1 group I member 2 (Mus musculus) (O54915 whole entry, looked up, the tested form may be a part): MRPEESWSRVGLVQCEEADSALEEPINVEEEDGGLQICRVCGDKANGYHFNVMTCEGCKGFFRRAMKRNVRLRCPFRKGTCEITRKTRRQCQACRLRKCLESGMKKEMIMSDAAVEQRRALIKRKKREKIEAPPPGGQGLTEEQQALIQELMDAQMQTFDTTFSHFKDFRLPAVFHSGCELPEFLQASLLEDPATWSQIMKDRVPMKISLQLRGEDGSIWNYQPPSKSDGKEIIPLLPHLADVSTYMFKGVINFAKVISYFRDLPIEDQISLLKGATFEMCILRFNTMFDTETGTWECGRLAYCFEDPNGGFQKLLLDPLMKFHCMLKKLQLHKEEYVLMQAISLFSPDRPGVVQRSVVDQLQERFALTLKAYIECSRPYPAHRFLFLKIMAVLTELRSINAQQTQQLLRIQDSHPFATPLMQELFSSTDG
Sequence of Peroxisome proliferator-activated receptor gamma (Homo sapiens) (P37231 whole entry, looked up, the tested form may be a part): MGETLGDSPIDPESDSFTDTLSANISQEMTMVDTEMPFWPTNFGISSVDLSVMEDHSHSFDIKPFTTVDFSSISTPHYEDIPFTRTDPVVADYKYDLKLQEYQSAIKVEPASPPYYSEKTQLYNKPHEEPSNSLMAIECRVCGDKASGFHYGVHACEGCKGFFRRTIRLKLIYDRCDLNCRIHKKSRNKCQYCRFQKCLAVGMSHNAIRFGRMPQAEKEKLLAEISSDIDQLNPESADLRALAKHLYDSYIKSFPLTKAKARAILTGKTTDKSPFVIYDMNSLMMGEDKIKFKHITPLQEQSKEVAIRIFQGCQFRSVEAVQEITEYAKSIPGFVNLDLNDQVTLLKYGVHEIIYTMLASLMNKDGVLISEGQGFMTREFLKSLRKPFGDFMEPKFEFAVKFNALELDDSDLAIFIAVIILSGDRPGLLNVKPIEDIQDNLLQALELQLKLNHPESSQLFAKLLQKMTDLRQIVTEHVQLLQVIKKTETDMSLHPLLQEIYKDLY
Sequence of Estrogen receptor beta (Homo sapiens) (Q92731 whole entry, looked up, the tested form may be a part): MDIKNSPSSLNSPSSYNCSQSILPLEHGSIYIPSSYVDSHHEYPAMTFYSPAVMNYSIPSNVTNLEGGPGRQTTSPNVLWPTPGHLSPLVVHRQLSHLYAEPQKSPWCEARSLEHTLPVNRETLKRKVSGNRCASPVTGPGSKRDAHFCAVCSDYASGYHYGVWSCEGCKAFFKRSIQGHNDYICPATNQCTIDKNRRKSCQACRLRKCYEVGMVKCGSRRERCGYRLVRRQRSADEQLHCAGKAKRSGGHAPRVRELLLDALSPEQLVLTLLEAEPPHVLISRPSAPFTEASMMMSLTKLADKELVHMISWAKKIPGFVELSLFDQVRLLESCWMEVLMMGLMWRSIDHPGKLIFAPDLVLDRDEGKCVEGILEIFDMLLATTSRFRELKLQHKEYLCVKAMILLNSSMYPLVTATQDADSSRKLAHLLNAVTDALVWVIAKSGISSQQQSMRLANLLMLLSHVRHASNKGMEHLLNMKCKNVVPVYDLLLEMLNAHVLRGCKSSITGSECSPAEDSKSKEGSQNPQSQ
Sequence of frog Thyroid hormone Receptor alpha (TRa), thra-a (gene 397942) (P15204 whole entry, looked up, the tested form may be a part): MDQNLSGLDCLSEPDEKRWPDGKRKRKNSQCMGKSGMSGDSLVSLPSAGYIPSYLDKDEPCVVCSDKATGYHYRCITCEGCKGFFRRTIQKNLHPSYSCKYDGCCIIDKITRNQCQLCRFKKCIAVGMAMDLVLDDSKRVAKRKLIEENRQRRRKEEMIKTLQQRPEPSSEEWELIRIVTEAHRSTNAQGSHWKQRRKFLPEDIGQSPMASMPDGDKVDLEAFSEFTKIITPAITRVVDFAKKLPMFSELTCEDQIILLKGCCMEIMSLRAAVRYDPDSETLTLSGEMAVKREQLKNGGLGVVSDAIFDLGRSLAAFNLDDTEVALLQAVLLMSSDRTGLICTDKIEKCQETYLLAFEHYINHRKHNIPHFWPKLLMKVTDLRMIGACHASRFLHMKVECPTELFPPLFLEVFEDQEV
Sequence of zebrafish Thyroid Hormone Receptor beta (TRb), thrb (gene 30607) (Q9PVE4 whole entry, looked up, the tested form may be a part): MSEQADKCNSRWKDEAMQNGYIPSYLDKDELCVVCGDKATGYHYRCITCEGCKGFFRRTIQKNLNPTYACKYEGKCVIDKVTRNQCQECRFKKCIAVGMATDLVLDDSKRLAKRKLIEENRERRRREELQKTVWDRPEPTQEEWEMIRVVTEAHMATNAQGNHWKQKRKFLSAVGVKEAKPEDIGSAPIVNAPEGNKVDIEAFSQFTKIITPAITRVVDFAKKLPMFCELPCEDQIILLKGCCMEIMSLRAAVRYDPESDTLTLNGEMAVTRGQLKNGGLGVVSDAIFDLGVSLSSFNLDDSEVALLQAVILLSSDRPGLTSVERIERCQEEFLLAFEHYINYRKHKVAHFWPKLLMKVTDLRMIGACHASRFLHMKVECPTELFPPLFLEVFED

C=CCOC(=O)c1ccccc1C(=O)OCC=C
active: [2] 74.3 µM and 100 µM | [5] 62.3 µM | [9] 139 µM and 78.9 µM
inactive: [1] | [3] | [4] | [5] | [6] | [7] | [8]

CC(C)(C)c1cc(O)c(C(C)(C)C)cc1O
active: [11] 160 µM | [13] 100 µM | [9] 49.3 µM
not listed: [3] | [20]
inactive: all other assays above

CCCc1cc(=O)[nH]c(=S)[nH]1
inactive: [4] | [8] | [9] | [20]

CC(=O)C(C)=CC1C(C)=CCCC1(C)C (stereo unspecified)
inactive: [1] | [3] | [4]
active: [2] 29.9 µM and 25.5 µM | [4] 34.2 µM | [5] 19.8 µM and 14 µM | [6] 15 µM and 19.8 µM | [8] 27.3 µM and 27.2 µM | [9] 32 µM and 29.8 µM
